Experiments:
Conditions in all cases: concentration: 1 μM, replicates: in singlicate; n = 1
LYN = test system: LYN
LZK = test system: T1, LZK
T1 construct: gene MAP3K13

MAK = test system: MAK
MAP3K15 = test system: MAP3K15
MAP3K1 = test system: MAP3K1
MAP3K2 = test system: MAP3K2
MAP3K3 = test system: MAP3K3
MAP3K4 = test system: MAP3K4
MAP4K2 = test system: MAP4K2
MAP4K3 = test system: MAP4K3
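Note: KINOMEscan kinase panel screen.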

CS(=O)(=O)c1ccc(-c2nc3n(c2-c2ccncc2)CCC3)cc1 [SKF-105942]
%Inh (LYN): 3% | %Inh (LZK): 0% | %Inh (MAK): 25% | %Inh (MAP3K15): 0% | %Inh (MAP3K1): 0% | %Inh (MAP3K2): 3% | %Inh (MAP3K3): 0% | %Inh (MAP3K4): 35% | %Inh (MAP4K2): 0% | %Inh (MAP4K3): 2%

Cc1cc(N2Cc3ccccc3C2)nc(Nc2ccc(S(=O)(=O)N3CCOCC3)cc2)n1.Cl [GSK1669917]
%Inh (LYN): 0% | %Inh (LZK): 0% | %Inh (MAK): 14% | %Inh (MAP3K15): 0% | %Inh (MAP3K1): 0% | %Inh (MAP3K2): 0% | %Inh (MAP3K3): 0% | %Inh (MAP3K4): 2% | %Inh (MAP4K2): 0% | %Inh (MAP4K3): 0%

Cc1c(O)cccc1Nc1ccnc2ccc(C(F)(F)F)cc12.Cl [GW466413]
%Inh (LYN): 0% | %Inh (LZK): 14% | %Inh (MAK): 0% | %Inh (MAP3K15): 0% | %Inh (MAP3K1): 2% | %Inh (MAP3K2): 22% | %Inh (MAP3K3): 47% | %Inh (MAP3K4): 0% | %Inh (MAP4K2): 0% | %Inh (MAP4K3): 0%

NC(=O)c1nnc2ccccc2c1N
%Inh (LYN): 5% | %Inh (LZK): 0% | %Inh (MAK): 23% | %Inh (MAP3K15): 30% | %Inh (MAP3K1): 28% | %Inh (MAP3K2): 31% | %Inh (MAP3K3): 34% | %Inh (MAP3K4): 15% | %Inh (MAP4K2): 20% | %Inh (MAP4K3): 4%

Nc1nc(-c2nccs2)c(-c2ccnc3ccccc23)s1 [GW693542]
%Inh (LYN): 3% | %Inh (LZK): 3% | %Inh (MAK): 46% | %Inh (MAP3K15): 0% | %Inh (MAP3K1): 13% | %Inh (MAP3K2): 0% | %Inh (MAP3K3): 0% | %Inh (MAP3K4): 27% | %Inh (MAP4K2): 0% | %Inh (MAP4K3): 0%

COc1ccc(Nc2nccc(NCCNC(=O)Nc3ccccc3F)n2)cc1 [GSK1379901]
%Inh (LYN): 0% | %Inh (LZK): 7% | %Inh (MAK): 19% | %Inh (MAP3K15): 0% | %Inh (MAP3K1): 1% | %Inh (MAP3K2): 5% | %Inh (MAP3K3): 0% | %Inh (MAP3K4): 52% | %Inh (MAP4K2): 0% | %Inh (MAP4K3): 0%

COc1ccccc1-c1ccc2c(NC(=O)C3CC3)n[nH]c2n1 [SB-711239]
%Inh (LYN): 18% | %Inh (LZK): 24% | %Inh (MAK): 23% | %Inh (MAP3K15): 0% | %Inh (MAP3K1): 0% | %Inh (MAP3K2): 0% | %Inh (MAP3K3): 0% | %Inh (MAP3K4): 32% | %Inh (MAP4K2): 0% | %Inh (MAP4K3): 0%

COc1cc2ncnc(Nc3ccc4nc(-c5ccccc5)[nH]c4c3)c2cc1OC.Cl [GW282450]
%Inh (LYN): 0% | %Inh (LZK): 0% | %Inh (MAK): 0% | %Inh (MAP3K15): 0% | %Inh (MAP3K1): 19% | %Inh (MAP3K2): 8% | %Inh (MAP3K3): 0% | %Inh (MAP3K4): 9% | %Inh (MAP4K2): 0% | %Inh (MAP4K3): 3%

COc1ccc(C2=C(Nc3cccc(C(=O)O)c3)C(=O)NC2=O)cc1 [SB-390765]
%Inh (LYN): 21% | %Inh (LZK): 52% | %Inh (MAK): 36% | %Inh (MAP3K15): 15% | %Inh (MAP3K1): 18% | %Inh (MAP3K2): 12% | %Inh (MAP3K3): 7% | %Inh (MAP3K4): 9% | %Inh (MAP4K2): 32% | %Inh (MAP4K3): 2%

Cc1cccc(-c2nc(Nc3ccncc3)c3ccccc3n2)n1 [GW855857]
%Inh (LYN): 0% | %Inh (LZK): 0% | %Inh (MAK): 0% | %Inh (MAP3K15): 0% | %Inh (MAP3K1): 0% | %Inh (MAP3K2): 0% | %Inh (MAP3K3): 0% | %Inh (MAP3K4): 16% | %Inh (MAP4K2): 0% | %Inh (MAP4K3): 0%

Cc1cccc(-c2nc(Nc3cccc(C(N)=O)c3)c3ccccc3n2)n1 [GW876019]
%Inh (LYN): 0% | %Inh (LZK): 0% | %Inh (MAK): 0% | %Inh (MAP3K15): 0% | %Inh (MAP3K1): 3% | %Inh (MAP3K2): 0% | %Inh (MAP3K3): 26% | %Inh (MAP3K4): 0% | %Inh (MAP4K2): 0% | %Inh (MAP4K3): 0%

O=c1cc(N2CCOCC2)nc2n(Cc3cccc(Cl)c3Cl)ccn12 [GSK2286295]
%Inh (LYN): 97.8% | %Inh (LZK): 0% | %Inh (MAK): 78% | %Inh (MAP3K15): 0% | %Inh (MAP3K1): 6% | %Inh (MAP3K2): 0% | %Inh (MAP3K3): 0% | %Inh (MAP3K4): 25% | %Inh (MAP4K2): 0% | %Inh (MAP4K3): 0%

COc1cc(Nc2nccc(N3CCC(NC(=O)Nc4cc(C)ccc4C)C3)n2)cc(OC)c1OC (stereo not drawn) [GSK1379762]
%Inh (LYN): 6% | %Inh (LZK): 0% | %Inh (MAK): 54% | %Inh (MAP3K15): 17% | %Inh (MAP3K1): 16% | %Inh (MAP3K2): 0% | %Inh (MAP3K3): 0% | %Inh (MAP3K4): 12% | %Inh (MAP4K2): 0% | %Inh (MAP4K3): 0%

Cc1nnc(-c2ccc3occ(-c4ccc(S(C)=O)cc4)c3c2)[nH]1 (stereo not drawn)
%Inh (LYN): 18% | %Inh (LZK): 0% | %Inh (MAK): 0% | %Inh (MAP3K15): 10% | %Inh (MAP3K1): 24% | %Inh (MAP3K2): 1% | %Inh (MAP3K3): 0% | %Inh (MAP3K4): 2% | %Inh (MAP4K2): 0% | %Inh (MAP4K3): 11%

COc1cc2nccc(Nc3ccc(NC(=O)c4ccc(C)cc4)c(O)c3)c2cc1OC.Cl [GW440132]
%Inh (LYN): 28% | %Inh (LZK): 0% | %Inh (MAK): 13% | %Inh (MAP3K15): 13% | %Inh (MAP3K1): 10% | %Inh (MAP3K2): 9% | %Inh (MAP3K3): 0% | %Inh (MAP3K4): 2% | %Inh (MAP4K2): 0% | %Inh (MAP4K3): 8%

O=C(Nc1ccccc1)Nc1cccc(Oc2ccc3nccn3n2)c1
%Inh (LYN): 0% | %Inh (LZK): 0% | %Inh (MAK): 27% | %Inh (MAP3K15): 0% | %Inh (MAP3K1): 0% | %Inh (MAP3K2): 0% | %Inh (MAP3K3): 0% | %Inh (MAP3K4): 4% | %Inh (MAP4K2): 0% | %Inh (MAP4K3): 9%

COc1cc2ncn(-c3cc(OCC4CCCO4)c(C(N)=O)s3)c2cc1OC (stereo not drawn) [GSK204607]
%Inh (LYN): 0% | %Inh (LZK): 0% | %Inh (MAK): 9% | %Inh (MAP3K15): 0% | %Inh (MAP3K1): 50% | %Inh (MAP3K2): 0% | %Inh (MAP3K3): 0% | %Inh (MAP3K4): 0% | %Inh (MAP4K2): 0% | %Inh (MAP4K3): 70%

COc1ccccc1CNC(=O)c1cc(C(=O)c2ccccc2C)c[nH]1 [GSK364507]
%Inh (LYN): 0% | %Inh (LZK): 0% | %Inh (MAK): 7% | %Inh (MAP3K15): 3% | %Inh (MAP3K1): 6% | %Inh (MAP3K2): 15% | %Inh (MAP3K3): 0% | %Inh (MAP3K4): 32% | %Inh (MAP4K2): 0% | %Inh (MAP4K3): 0%

From paper PMC5540273 (PLoS ONE, 2017)
